Results filed as inconclusive are left out. Where a call stands in place of a potency, no number is given. A number with no mark means an inactive call. Calls of active or inactive are those of the source. The call rests on the fitted dose curve; in most records, active means well fitted inhibition curve with a large enough effect; inconclusive means small, poorly fitted or top-dose-only effect; inactive means no such curve, though single readings can be large or run the other way. Numbered stars: 1 amine (or outer) side, 2 acyl side, 3 side chain; on linkers, the order of the positions; unused ones are H or OH. Bridge positions count the residues as written; N and C are the ends. Square brackets hold non-standard residues; d marks the D form. Peptide text beside a SMILES is read from it. I, II: the chains in the order shown. * marks the point of attachment. ξ: configuration not given here. Actinocin(9to1) = Cc1c2oc3c(C)ccc(C(=O)[*:1])c3nc-2c(C(=O)[*:2])c(N)c1=O; ξNMeV = CNC(C(=O)O)C(C)C; Cbz = O=C(OCc1ccccc1)*; Nva = CCC[CH](N)C(=O)O; ξV = CC(C)C(N)C(=O)O; Sar = CNCC(=O)O
These compounds were tested on zebrafish Abcb4 (ABCB1 homolog) (assay: qHTS for characterization and localization of zebrafish homologs of the human ABCB1 multidrug transporter: ABCB4 transfected cells). Settings: CellTiter-Glo viability luminescence, 72 h; series mostly up to 46.1 µM.
Description: The zebrafish has emerged as a potential model to study the blood-brain barrier (BBB) given its similarities with mammalian systems. However, little information has been available with regard to homologous ATP-binding cassette transporters expressed at the zebrafish BBB. Two transporters that are highly expressed at the human BBB are P-glycoprotein (P-gp, encoded by the ABCB1 gene) and ABCG2 (encoded by the ABCG2 gene). In this study, we focus on characterization of P-gp homologs in the zebrafish, which has two genes that are homologous to human ABCB1 - abcb4 and abcb5. We generated stably-transfected cell lines to determine their substrate specificities. […] Zebrafish abcb4 also colocalized with claudin 5 expression in brain endothelial cells.
A high-throughput screen was performed as previously described on empty vector transfected cells, P-gp-overexpressing MDR-19 cells and cells transfected with full-length zebrafish abcb4 (ZF Abcb4) or abcb5 (ZF Abcb5). Briefly, cells were plated into 1536-well plates at a density of 500 cells/well in 5 uL media. P-gp substrate compounds (approximately 90) selected from our previous study were then added at varying concentrations using a 1536-head pin tool (Kalypsis, San Diego, CA) and plates were incubated at 37C in 5% CO2 for 72 h. CellTiter-Glo reagent (Promega) was dispensed into the wells, incubated for 5 min and luminescence was read on a ViewLux instrument (Perkin-Elmer).
Cytotoxic compounds were defined as those that yielded a curve class of -1.1, -1.2, -2.1, -2.2, -2.3, or -2.4, a maximum response of >50% and an AC50 of < 10 uM. All compounds from screening analysis were tested in Vector (empty vector control), MDR-19 (P-gp overexpressing), zebrafish abcb4 (ZF Abcb4) and abcb5 (ZF Abcb5) expression cell lines.
1. Tobie D Lee, Olivia W Lee, Kyle R Brimacombe, Lu Chen, Rajarshi Guha, Sabrina Lusvarghi, Bethilehem G Tebase, Carleen Klumpp-Thomas, Robert W Robey, Suresh V Ambudkar, Min Shen, Michael M Gottesman, Matthew D Hall. A High-Throughput Screen of a Library of Therapeutics Identifies Cytotoxic Substrates of P-glycoprotein. Mol Pharmacol. 2019, Nov;96(5):629-640.

Compound | Potency | activity change, negative = inhibition
C#CCN(Cc1cc2c(=O)n(C)c(CN3CCN(C)CC3)nc2cc1Cl)c1ccc(C(=O)NCc2cccnc2)cc1 | inactive | 
Cc1ccc(C(=O)N(CCCN)[C@@H](c2oc3cc(Cl)ccc3c(=O)c2Cc2ccccc2)C(C)C)cc1 | 20.9 µM (active) | 
CCN(CCCO)CCCOc1ccc2c(Nc3cc(CC(=O)Nc4cccc(F)c4)[nH]n3)ncnc2c1 | inactive | 
Cc1ccc(-c2ncn(-c3ccc(Nc4nccc(-c5cccc(N6CCOCC6)c5)n4)cc3)n2)cn1 | 4.18 µM (active) | 
CN(C)C/C=C/C(=O)Nc1cccc(C(=O)Nc2ccc(Nc3nccc(-c4cccnc4)n3)cc2)c1 | inactive | 
N=C(N)c1ccc(OCCCCCOc2ccc(C(=N)N)cc2)cc1 | inactive | 
C[C@@H]1O[C@@H](O[C@H]2[C@H](O)[C@@H](O)[C@H](O[C@H]3[C@H](O[C@H]4CC[C@@]5(C)C(=CC[C@@H]6C5CC[C@]5(C)[C@@H]7[C@H](C[C@@H]65)O[C@]5(CC[C@@](C)(CO[C@@H]6O[C@H](CO)[C@@H](O)[C@H](O)[C@H]6O)O5)[C@H]7C)C4)O[C@H](CO)[C@@H](O)[C@@H]3O)O[C@@H]2CO)[C@H](O)[C@H](O)[C@H]1O (stereo not given in full) | inactive | 
COc1cc2c(NC3CCN(C(C)C)CC3)nc(N3CCCN(C)CC3)nc2cc1OCCOCCN(C)C | inactive | 
C[C@@]12O[C@@H](C[C@]1(O)CO)n1c3ccccc3c3c4c(c5c6ccccc6n2c5c31)CNC4=O | 5.26 µM (active) | 
COc1cc(N2CCC(O)CC2)ccc1Nc1nc(Nc2ccccc2S(=O)(=O)C(C)C)c2[nH]cnc2n1 | inactive | 
COc1cc2ncn(-c3cc(OCc4ccccc4C(F)(F)F)c(C(N)=O)s3)c2cc1OC | 19.1 µM (active) | 
COC[C@H](NC(=O)c1cnc(C)s1)C(=O)N[C@@H](COC)C(=O)N[C@@H](Cc1ccccc1)C(=O)[C@@]1(C)CO1 | 0.935 µM (active) | 
C#Cc1cccc(Nc2ncnc3cc(OC)c(OCCCCCCC(=O)NO)cc23)c1 | 13.2 µM (active) | 
CC1(C)CC(NC(=O)C(=O)Nc2ccc(Br)cc2)CC(C)(C)N1 | inactive | 
O=C(NC1CC1)c1cccc(-c2ccc3c(NC(=O)C4CC4)n[nH]c3c2)c1 | inactive | 
Cc1c2oc3c(C)ccc(C(=O)N[C@@H]4C(=O)NC(C(C)C)C(=O)N5CCC[C@H]5C(=O)N(C)CC(=O)N(C)C(C(C)C)C(=O)O[C@@H]4C)c3nc-2c(C(=O)N[C@@H]2C(=O)NC(C(C)C)C(=O)N3CCC[C@H]3C(=O)N(C)CC(=O)N(C)C(C(C)C)C(=O)O[C@@H]2C)c(N)c1=O (stereo not given in full) (I: T[ξV]P[Sar][ξNMeV] / II: T[ξV]P[Sar][ξNMeV]; ester I:1-I:C, II:1-II:C; linker I:N-II:N via Actinocin(9to1)) | 0.418 µM (active) | 
CC(=O)C1(O)Cc2c(O)c3c(c(O)c2C(OC2CC(N)C(O)C(C)O2)C1)C(=O)c1c(O)cccc1C3=O (stereo not given) | 0.526 µM (active) | 
C=C1CO[C@@]2(O[C@H]3CC4C5CC=C6C[C@@H](O)C[C@@H](O[C@@H]7OC[C@H](O)[C@H](O[C@@H]8OC[C@@H](O)[C@H](O)[C@H]8O)[C@H]7O[C@@H]7O[C@@H](C)[C@H](OC(C)=O)[C@@H](OC(C)=O)[C@H]7OC(C)=O)[C@]6(C)C5CC[C@]4(C)[C@@H]3[C@@H]2C)[C@@H](O)[C@H]1OC1OC(C)C(O)C(O)C1O (stereo not given in full) |  | 4.44% [at 8.96 µM]
CCc1cccc(CC)c1NC(=O)N1Cc2[nH]nc(NC(=O)c3ccc(N4CCN(C)CC4)cc3)c2C1 | inactive | 
CCn1c(-c2nonc2N)nc2c(C#CC(C)(C)O)ncc(OC[C@H]3CCCNC3)c21 | inactive | 

Compound | Potency | activity change, negative = inhibition
COC(C(=O)N1Cc2[nH]nc(NC(=O)c3ccc(N4CCN(C)CC4)cc3)c2C1)c1ccccc1 (stereo not given) | inactive | 
COc1ccc(CC2C(=O)NC(C)C(=O)N(C)C3Cc4ccc(cc4)Oc4cc(ccc4OC4OC(CO)C(O)C(O)C4O)CC(C(=O)NC(C)C(=O)NC(C)C(=O)N2C)N(C)C3=O)cc1 (stereo not given) | inactive | 
Cc1ccc(C(=O)N(CCCN)C(c2nc3cc(Cl)ccc3c(=O)n2Cc2ccccc2)C(C)C)cc1 (stereo not given) | 20.9 µM (active) | 
CC1(C)CC[C@]2(C(=O)OC3OC(CO)C(O)C(O)C3O)CC[C@]3(C)C(=CCC4[C@@]5(C)CC[C@H](OC6OC(C(=O)O)C(O)C(O)C6O)C(CO)(CO)C5CC[C@]43C)[C@@H]2C1 (stereo not given in full) | inactive | 
CO[C@H]1/C=C/C=C/C=C/C[C@H](OC(=O)[C@@H](C)NC(=O)C2CCCCC2)[C@H](C)[C@@H](O)/C(C)=C/CCc2cc(O)cc(c2)NC(=O)C1 | inactive | 
Cc1[nH]c2ccccc2c1CCNCc1ccc(/C=C/C(=O)NO)cc1 | 2.96 µM (active) | 
CCCC(C=O)NC(=O)C(CC(C)C)NC(=O)C(CC(C)C)NC(=O)OCc1ccccc1 (stereo not drawn) (Cbz-Leu-Leu-[Nva]-aldehyde; configuration not given here) | 3.72 µM (active) | 
CCC(C)C(=O)OC1CC(O)C23C4OCC5(C(O)CC2C1(C)C(O)O4)C3C(=O)C(O)C1(C)C(O)(c2ccoc2)CC2OC251 (stereo not given) | inactive | 
C=CCn1c(=O)c2cnc(Nc3ccc(N4CCN(C)CC4)cc3)nc2n1-c1cccc(C(C)(C)O)n1 | 4.18 µM (active) | 
CC(=O)O[C@@H]1C[C@H](O)[C@@]23CO[C@@H](O)C1(C)[C@@H]2C[C@@H](O)[C@]1(C)[C@@H]3C(=O)[C@H](OC(C)=O)[C@@]2(C)[C@H](c3ccoc3)C[C@H]3O[C@]321 | 2.96 µM (active) | 
CCN(CC)Cc1ccc(C(=O)N(CCc2ccccc2OC)[C@@H]2CCNC2)cc1 | inactive | 
Cc1cc(Nc2cc(N3CCN(C)CC3)nc(Sc3ccc(NC(=O)C4CC4)cc3)n2)n[nH]1 | inactive | 
CN(C)C1CCN(C(=O)c2ccc(NC(=O)Nc3nc(N4CCOCC4)nc(N4CCOCC4)n3)cc2)CC1 | inactive | 
CC(C)CC(=O)Nc1n[nH]c2c1CN(C(=O)C1CCN(C)CC1)C2(C)C | inactive | 
CC(C)(C)c1cnc(CSc2cnc(NC(=O)C3CCNCC3)s2)o1 | 38.2 µM (active) | 
COCCn1c2c([n+](Cc3cnccn3)c1C)C(=O)c1ccccc1C2=O | inactive | 
CC(NCc1ccc2c(c1)nc(NC(=O)c1ccc(-c3cn[nH]c3)s1)n2CC(C)(C)O)C(C)(C)C (stereo not given) | 6.62 µM (active) | 
CC[C@@]1([C@@H]2O[C@@H]([C@H]3O[C@@](O)(CO)[C@H](C)C[C@@H]3C)C[C@@H]2C)CC[C@H]([C@]2(C)CC[C@]3(C[C@H](O)[C@@H](C)[C@@H]([C@@H](C)[C@@H](OC)[C@H](C)C(=O)O)O3)O2)O1 | 1.05 µM (active) | 
CC(C)C[C@@H](C=O)NC(=O)[C@H](CC(C)C)NC(=O)[C@H](CC(C)C)NC(=O)OCc1ccccc1 (Cbz-Leu-Leu-Leu-aldehyde) | 2.96 µM (active) | 
CCN1CCN(Cc2ccc(NC(=O)Nc3ccc(Oc4cc(NC)ncn4)cc3)cc2C(F)(F)F)CC1 | inactive | 

Reference: PubChem BioAssay AID1508635 (National Center for Advancing Translational Sciences (NCATS), 2021)
